This is one part of a sample in which hits are shown more often than they occur.
Tb PGK inh – blocks T. brucei phosphoglycerate kinase | P07378 | PGK/GAPDH coupled, Kinase-Glo luminescence, 60 min | Potency, µM (series often up to 57.5 µM), hits mostly inhibitors | 380,000 compounds, 0.043% hits; also: nearly all actives have a fitted effect of over 60% in size
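Luminescent ATP detection (Kinase-Glo Plus) follows a 60-minute room-temperature incubation, with wells lacking PGK as controls. Buffer: 100 mM TEA (pH 7.6), 5 mM MgCl2, 0.01% Tween-20. Coupling enzyme GAPDH (100 nM final) supplies unstable 1,3-BPG in-well.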
PI4K2A block – blocks human PI4K2A kinase activity; purified PI4K2A, ADP-Glo luminescence, 1 h; stronger effect = lower value; activity change, negative = inhibition, % at 76.9 µM; 420,000 compounds, 0.13% hits; AID 1346378; in the data active = activity change below about -50%; inconclusive = mostly about -30% to -49%
Target sequence (Q9BTU6 whole entry, looked up): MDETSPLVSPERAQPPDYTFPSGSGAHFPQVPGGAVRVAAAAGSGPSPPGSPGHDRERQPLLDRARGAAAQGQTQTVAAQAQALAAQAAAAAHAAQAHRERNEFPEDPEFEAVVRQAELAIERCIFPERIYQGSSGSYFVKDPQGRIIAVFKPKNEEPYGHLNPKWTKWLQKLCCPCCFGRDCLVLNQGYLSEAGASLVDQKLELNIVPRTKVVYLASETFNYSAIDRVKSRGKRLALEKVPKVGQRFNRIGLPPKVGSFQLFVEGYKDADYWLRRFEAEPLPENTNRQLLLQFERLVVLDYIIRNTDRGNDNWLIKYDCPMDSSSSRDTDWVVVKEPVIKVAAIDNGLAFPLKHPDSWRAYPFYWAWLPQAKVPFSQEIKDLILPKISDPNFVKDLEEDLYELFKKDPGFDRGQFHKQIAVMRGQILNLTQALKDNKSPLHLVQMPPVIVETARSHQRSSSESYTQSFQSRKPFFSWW
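ADP-Glo luminescence measured ADP generated by PI4K2A enzyme (4 ug/mL before mixing) with 1.2 mM PI substrate (pre-mix) and 300 microM ATP (pre-mix). Tris pH7.5 buffer with MgCl2, Triton X-100; 1 h reaction at ambient temperature.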
PI5P4K alpha inh – inhibitors of human PI5P4K alpha; P48426; PI5P4Kalpha enzyme, ADP-Glo luminescence, 60 min; stronger effect = lower value; max response, %; 330,000 compounds, 1.2% hits; AID 652105; active = max response of -50% or lower; inconclusive = between -30% and -50%; inactive = -30% or higher; also: value at the top dose of about 77 µM
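ADP-Glo luminescence end-point read after a 60 min room-temperature kinase reaction of PI5P4Kalpha plus substrate, initiated with ATP at 5 microM final. Buffer: 0.038 M HEPES pH 7.4, EGTA, 0.1% CHAPS, 5% DMSO.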
Pin1 inhibitor – blocks the human prolyl isomerase Pin1; 390,000 compounds, 0.009% hits; Potency, µM (series often up to 115 µM), hits mostly inhibitors; Pin1 FP peptide displacement, HiFluor488, 10 min; AID 504891; active = well fitted inhibition curve with a large enough effect in the polarisation, with a control signal flat, not every such curve was filed as active; inconclusive = small, poorly fitted or top-dose-only effect, or effect the other way, or a change in a side signal; inactive = no such curve, though single readings can be large or run the other way; the % refers to the polarisation
Target sequence (Q13526 whole entry, looked up): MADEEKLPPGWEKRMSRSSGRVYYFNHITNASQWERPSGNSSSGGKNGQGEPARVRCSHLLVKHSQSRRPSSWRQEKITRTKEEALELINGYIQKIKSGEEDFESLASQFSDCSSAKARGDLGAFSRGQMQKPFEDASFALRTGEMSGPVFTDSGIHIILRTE
ADP-Glo interf – ADP-Glo luciferase interference, PI5P4K counter-screen; shares compounds with PI5P4K alpha inh; ADP-Glo detection counter-screen, luciferase luminescence, no enzyme; Potency, µM (top dose mostly 76.9 µM), most hits filed as inhibitors; 1,100 tested, under 10 active; AID 743285
Large screens that a line does not name were inactive (follow-up assays come after a bar, where shown). Unless noted, calls follow the shape of the dose curve; as a rule, active = well fitted curve in the direction sought with a large enough effect; inconclusive = small, poorly fitted or top-dose-only effect, or another doubt; inactive = no such curve, though single readings can be large; an effect the other way counts as inactive or inconclusive.

COC(=O)C1=C(C)N(C)C(=O)NC1c1cc2c(cc1[N+](=O)[O-])OCO2 (centres undefined)	Pin1 inhibitor inconclusive
COc1ccccc1N1CCN(c2ncnc3c2c(-c2ccccc2)cn3-c2cccc(C)c2)CC1	none (no result: PI5P4K alpha inh)
COc1ccc(-c2cc(=O)oc3cc(OC(=O)C4CCCCC4)c(Cl)cc23)cc1	PI5P4K alpha inh -55.4 | ADP-Glo interf inactive
Cc1ccccc1C(=O)N1CCC(n2nccc2NC(=O)CCOc2ccccc2)CC1	none
Cc1ccc([N+](=O)[O-])cc1NC(=O)CCSc1ccc(Cl)cc1	PI5P4K alpha inh -70.2 | ADP-Glo interf inactive
CCCNc1c(F)c(F)c2c(C)c3ccccc3nc2c1F	PI5P4K alpha inh -66.0, Pin1 inhibitor inconclusive | ADP-Glo interf inactive
COc1cccc(NC(=O)CN(C)C(=O)c2cc(-c3ccco3)nc3ccccc23)c1	PI5P4K alpha inh -60 | ADP-Glo interf inactive
COc1cc(/C=C2\C(=N)N3N=C(S(C)(=O)=O)SC3=NC2=O)cc(OC)c1OCCOc1ccc(C)cc1	Pin1 inhibitor inconclusive
Cc1ccc(S(=O)(=O)N2[C@@H](c3ccc(C(C)(C)C)cc3)C(C(=O)O)=CC[C@H]2c2ccc(C(C)C)cc2)cc1	Tb PGK inh inconclusive, PI5P4K alpha inh -63 (no result: Pin1 inhibitor) | ADP-Glo interf inactive
COc1cc(OC)c2c(C)c(CC(=O)NCCc3ccccc3OC)c(=O)oc2c1	none (no result: PI5P4K alpha inh)
CCOc1ccc(/C=C2\SC(=S)N(NS(=O)(=O)c3ccccc3)C2=O)cc1OC	none
CCOC(=O)Cc1ccc(NC(=O)N2CCSc3ccccc32)cc1	none (no result: PI5P4K alpha inh)
CCOC(=O)c1ccc(NC(=O)CSc2nnc(-c3ccncc3)n2-c2ccccc2)cc1	none (no result: PI5P4K alpha inh)
CCCNC(=O)C1(C)CCN1C(=O)Cc1ccc(C(C)C)cc1 (centres undefined)	none (no result: Tb PGK inh, Pin1 inhibitor)
N#CCC(=O)N1CC2(CC(c3cccc(NC(=O)COc4ccc(Cl)cc4)c3)=NO2)C[C@@H]1C(N)=O (some centres undefined)	none
CC1CCCCC1NC(=O)COC(=O)c1c2c(nc3ccccc13)/C(=C\c1ccco1)CC2 (centres undefined)	PI4K2A block -67, PI5P4K alpha inh -74 (no result: Pin1 inhibitor) | ADP-Glo interf inactive
CC(C)(C)NC(=O)COC(=O)CNC(=O)C1CCCCC1	none (no result: Tb PGK inh, PI4K2A block, PI5P4K alpha inh)
CC1CCN(C(=O)c2ccc(COc3ccccc3Cl)o2)CC1	PI5P4K alpha inh -55 | ADP-Glo interf inactive
COc1cccc(-c2cnc3c(NC=O)cc(-c4ccccc4)cn23)c1	PI5P4K alpha inh inconclusive (no result: Tb PGK inh, Pin1 inhibitor)
CCCOc1ccc(CSc2ncn[nH]2)cc1	PI5P4K alpha inh -70.7 | ADP-Glo interf inactive
C#CCNC(=O)C[C@H]1C[C@@]2(C(=O)OC)C(=C[C@H](COCc3ccccc3)O[C@@H]2C)N(Cc2ccc(Cl)cc2Cl)C1=O	none (no result: Tb PGK inh, PI5P4K alpha inh, Pin1 inhibitor)
O=C(c1ccco1)N1N=C(c2cccs2)CC1c1ccc(F)cc1 (centres undefined)	none
Cc1ccc(C)c(S(=O)(=O)Nc2ccc3oc(C)c(C(=O)O)c3c2)c1	Tb PGK inh inconclusive, PI5P4K alpha inh -95.1, Pin1 inhibitor inconclusive | ADP-Glo interf inactive
O=C(c1ccc(COc2ccccc2Cl)o1)N1CCCC1	none
c1coc(-c2ccc3nncn3c2)c1	PI4K2A block inconclusive, PI5P4K alpha inh -73 (no result: Tb PGK inh, Pin1 inhibitor) | ADP-Glo interf inactive
COc1ccc(OC)c(NC(=O)COC(=O)c2cc3c(s2)CCC3)c1	Tb PGK inh inconclusive, PI5P4K alpha inh -83.0, Pin1 inhibitor inconclusive | ADP-Glo interf inactive
Cc1ccc(N=c2oc3cc(O)ccc3cc2C(N)=O)cc1	PI5P4K alpha inh -52, Pin1 inhibitor inconclusive | ADP-Glo interf inactive
Nc1c(C=C2C=CC(=O)C=C2)c(=O)nc2sc(CC(=O)N3CCOCC3)nn12	none
CCCc1cc(=O)oc2cc(C)c(CN3CCCC3)c(O)c12	PI4K2A block inconclusive, PI5P4K alpha inh -81, Pin1 inhibitor inconclusive | ADP-Glo interf inactive
Cc1nc(N2CCC(C)CC2)c2c(C)c(C(=O)O)sc2n1	Pin1 inhibitor inconclusive (no result: PI5P4K alpha inh) | ADP-Glo interf inactive
CCCNC(=O)C1(C)CCCN(C(=O)c2cc(C)nn2C(C)(C)C)C1 (centres undefined)	PI5P4K alpha inh -71 (no result: Tb PGK inh, Pin1 inhibitor) | ADP-Glo interf inactive
COC(=O)CCC(=O)OC1(C)C(=O)C2=CN(c3ccccc3)C(c3ccc(OC)cc3)=CC2=C(Br)C1=O (centres undefined)	PI5P4K alpha inh inconclusive
COC(=O)c1ccc2nc(-c3ccc(C)cc3)c(Cc3ccccc3OC)n2c1	none (no result: Tb PGK inh, Pin1 inhibitor)
Cc1ccc(S(=O)(=O)N2CCC(c3nc4ccccc4o3)CC2)s1	none (no result: Tb PGK inh, PI5P4K alpha inh, Pin1 inhibitor)
CC(=O)Nc1cc(-c2ccc(CO)cc2)cn2c(-c3ccc(F)c(Cl)c3)cnc12	PI5P4K alpha inh -54.2 (no result: Tb PGK inh, Pin1 inhibitor) | ADP-Glo interf inactive
CC(C)Cc1csc(NC(=O)c2ccccc2Cl)c1C(=O)O	none
O=c1oc2c(O)cccc2cc1-c1nc2ccccc2[nH]1	PI5P4K alpha inh inconclusive, Pin1 inhibitor inconclusive | ADP-Glo interf inactive
NC(=O)c1ccc(NC(=O)COc2ccc(-n3cnnn3)cc2)cc1	none
CCn1cc(CNC(=O)c2cc(-c3ccc(C)cc3)nc3ccc(Br)cc23)c(C)n1	none (no result: PI5P4K alpha inh)
O=C(Cc1cccs1)Nc1nnc(SCC(=O)NC2CCCCC2)s1	Pin1 inhibitor inconclusive
CCc1nnc(NC(=O)c2ccc(S(C)(=O)=O)cc2)s1	PI5P4K alpha inh -53 | ADP-Glo interf inactive
Cc1ccc([C@@H]2CC=C(C(=O)O)[C@H](c3ccc(C(C)(C)C)cc3)N2S(=O)(=O)c2ccc(C)cc2)cc1	none (no result: Pin1 inhibitor)
COc1cccc(Nc2nnc(SCC(=O)Nc3sccc3C(N)=O)s2)c1	PI5P4K alpha inh -52.2 | ADP-Glo interf inactive
FC(F)(F)C1=Nc2cccc3cccc(c23)N1	PI4K2A block -64, PI5P4K alpha inh -82 (no result: Pin1 inhibitor) | ADP-Glo interf inactive
CCN(CC)S(=O)(=O)c1ccc(C(=O)Nc2nnc(NC(=S)Nc3ccccc3)s2)cc1	PI5P4K alpha inh -59 | ADP-Glo interf inactive
COc1ccc(Br)cc1C(=O)Nc1cccc(NC(=O)c2ccco2)c1	none | ADP-Glo interf inactive
CN1OC[C@@H]2CN(S(=O)(=O)c3cccc4ccccc34)[C@H](c3ccc(-c4ccccc4)cc3)C[C@@H]21	none (no result: Pin1 inhibitor)
Cc1ccc(NC(=O)CN(C)C(=O)c2cc(-c3ccco3)nc3ccccc23)cc1	Tb PGK inh inconclusive, PI5P4K alpha inh -95, Pin1 inhibitor inconclusive | ADP-Glo interf inactive
COc1ccc(Cl)cc1S(=O)(=O)NCCCn1ccnc1	none | ADP-Glo interf inactive
O=S(=O)(Nc1nccs1)c1cc(Cl)ccc1Cl	PI5P4K alpha inh -51 | ADP-Glo interf inactive
CN(C)C(=S)NCc1ccccc1	PI5P4K alpha inh -54 | ADP-Glo interf inactive
Cc1ccc(-n2c(=S)[nH]c3sc4c(c3c2=O)CCC4)cc1	PI5P4K alpha inh -54.6 | ADP-Glo interf inactive
COC(=O)Cc1c(C)nc2nc(-c3ccc(Cl)cc3)[nH]n2c1=O	PI5P4K alpha inh inconclusive
COCCCNC(=O)c1ccc2c(=O)n(CC3CCCO3)c(=S)[nH]c2c1 (centres undefined)	none | ADP-Glo interf inactive
Cn1nnnc1Sc1ncnc2scc(-c3ccccc3C(F)(F)F)c12	none (no result: PI5P4K alpha inh) | ADP-Glo interf inactive
CCOC(=O)C1=C(N)N(c2ccccc2)C(=O)C1	PI5P4K alpha inh -58 | ADP-Glo interf inactive

From PubChem
